# High-throughput results: PubChem BioAssay, Broad Institute
# Rows were chosen to be rich in hits. Some 2.2% of all compounds tested hit in one or more screens of this group.
# TRPM1 prom inh = reduces MITF-dependent TRPM1 promoter luciferase signal; SK-MEL-5 TRPM1 promoter luciferase, 24 h; inhibition, % at 12.5 µM; actives 0.83% (n = 330,000); AID 488899;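 active = mean inhibition across replicates of 60% or more, whatever share of single replicates reaches that level; inconclusive = some that reach 60%, reason not given; inactive = mean inhibition across replicates below 60%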
# LGR2 antag = blocks bursicon-induced cAMP signaling via Drosophila LGR2. actives 0.35% (n = 380,000). AID 720647. inhibition, % at 9.99 µM. HEK293 LGR2, CRE-luciferase, bursicon-stimulated, 4 h;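 active = drop in luminescence signal, shown as inhibition above about 50% in the replicate tests, limit read from the data, passing the limit was not always enough; inconclusive = probably only some replicates passing the limit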;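 note: agonist challenge used bursicon conditioned medium at about half maximal strength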
# Shn3 inh set2 = inhibitors of Schnurri-3 3'UTR reporter in osteoblasts | Clone20 osteoblast Shn3 3'UTR firefly luciferase, 24 h | actives 0.52% (n = 360,000) | inhibition, % at 12.5 µM;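 active = mean inhibition of at least 75% with every replicate also reaching 75%; inconclusive = mean inhibition at least 75% but some replicate below; inactive = mean inhibition below 75%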;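 note: 0% = median of neutral control wells and 100% = pilot-screen positive control compound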
# EBV LMP1 NFkB = Epstein-Barr LMP1 NF-kappaB reporter inhibition | LMP1-induced NF-kappaB luciferase reporter cells, luminescence | inhibition, % at 12.5 µM | actives 0.69% (n = 350,000); in the data active = inhibition above about 41%; inconclusive = no clear call, values can overlap the other calls;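 note: 0% = neutral control wells and 100% = reference inhibitor control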
# PAX8 inh HTS = PAX8 transcriptional activity inhibition; AID 652154; actives 1.2% (n = 360,000); RMG-I TPO-luciferase reporter, SteadyGlo, 24 h; inhibition, % at 12.6 µM;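 active = mean replicate inhibition at least 60% with every replicate also reaching 60%; inconclusive = only one of the two criteria is met; inactive = mean below 60% and not all replicates reaching 60%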;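 note: luciferase light reporting Pax8 driven TPO promoter activity; plate controls were median of neutral control wells for no effect and mitoxantrone controls for full effect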
# EWS-Fli block = inhibitors of EWS/Fli oncoprotein transcriptional activity; A673 NR0B1-luciferase reporter, viability-normalised; inhibition, % at 12.6 µM; actives 0.67% (n = 350,000);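 active = mean inhibition of at least 50% after viability correction, with every replicate also passing that limit; inconclusive = mean reaches 50% but only one of two replicates passes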;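 note: firefly luciferase signal divided by Alamar Blue viability fluorescence both relative to DMSO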
# * = called active by the depositor; ? = inconclusive; · = not tested or not shown.
SMILES,TRPM1 prom inh,LGR2 antag,Shn3 inh set2,EBV LMP1 NFkB,PAX8 inh HTS,EWS-Fli block
CCCNC(=O)N1[C@@H]2Cn3c(ccc(-c4ccccc4OC)c3=O)[C@H]1[C@@H](C(=O)O)[C@@H]2CO,·,9.6,·,·,-7.7,-0.6
O=c1[nH]c2ccccc2n1C1CCN(C(CCc2ccccc2)c2nnnn2C2CCCC2)CC1 (configuration not stated),·,65.4*,47.9,·,-7.9,28.1
COc1cccc(C(c2nnnn2Cc2ccccc2)N2CCC(n3c(=O)[nH]c4ccccc43)CC2)c1OC (configuration not stated),·,18.6,-1.9,·,90.6*,10.5
CN1[C@@H]2c3cccc(=O)n3C[C@H]1[C@H](CO)[C@H]2C(=O)NCC1CC1,·,-3.1,·,·,-9.2,-0.9
CC1CC(C)CC(C)C(O)C(C#N)=CC=CCC(C2CCCC2C(=O)O)OC(=O)CC(O)C(C)C1 (configuration not stated),91.6*,74.8*,97.4*,?,102.0*,46.6
Cc1cccc(C)c1-n1nnnc1C(c1ccccc1OC(F)(F)F)N1CCC(n2c(=O)[nH]c3ccccc32)CC1 (configuration not stated),·,22.7,25.1,·,5.0,-4.2
CN(C)CC#Cc1ccc([C@@H]2[C@@H](CO)N3CCCCN(C(=O)Cc4ccccn4)C[C@H]23)cc1,·,-3.3,·,·,-5.8,-4.9
CCCCCC(=O)N[C@@H](c1ccccc1)[C@@H](O)C(=O)O[C@H]1C[C@@]2(O)[C@@H](OC(=O)c3ccccc3)C3[C@](C)(C(=O)[C@H](O)C(=C1C)C2(C)C)[C@@H](OC1OCC(O)C(O)C1O)C[C@H]1OC[C@@]31OC(C)=O (some centres not stated),22.4,-1.6,3.6,-27.5,·,45.9
C[C@H](CO)N1C[C@H](C)[C@H](CN(C)C(=O)Oc2cccc3ccccc23)OCc2cn(nn2)CCCC1=O,·,-8.6,·,·,10.6,-0.3
COC(=O)[C@@H]1[C@@H](CO)[C@@H]2Cn3c(cccc3=O)[C@H]1N2C(=O)C1CC1,·,-14.0,·,·,·,3.7
O=c1[nH]c2ccccc2n1C1CCN(C(c2cc3ccccc3o2)c2nnnn2Cc2ccccc2)CC1 (configuration not stated),·,71.8*,28.8,·,108.1*,16.3
COc1ccc(-c2cc(=Nc3cccc(C(=O)O)c3)c3cc(C)ccc3o2)cc1,-71.5,55.2*,9.9,-5.4,-32.4,14.3
Cc1cccc(C)c1-n1nnnc1C(c1cc2ccccc2o1)N1CCC(n2c(=O)[nH]c3ccccc32)CC1 (configuration not stated),·,78.4*,95.7*,·,-23.1,13.0
CCCNC(=O)N1[C@@H]2Cn3c(ccc(-c4cccc(C(=O)N(C)C)c4)c3=O)[C@H]1[C@@H](C(=O)O)[C@@H]2CO,·,2.0,·,·,-27.6,15.2
CC[C@H]1C=C(C(=O)N[C@@]2(C(=O)O)C[C@H]2CC)[C@H]2CCC(=O)[C@H]2C1,·,·,·,·,-9.8,-8.1
COC(=O)[C@@H]1[C@@H](CO)[C@@H]2Cn3c(ccc(-c4ccc(OC)cc4)c3=O)[C@H]1N2C(=O)c1ccccc1F,·,-18.8,·,·,-2.5,-1.1
O=c1[nH]c2ccccc2n1C1CCN(Cc2ccc(-c3[nH]c4cc5ncnc5cc4nc3-c3ccccc3)cc2)CC1,·,3.6,·,·,72.1*,16.9
CC(=O)OC12COC1CC(O)C1(C)C(=O)C(O)C3=C(C)C(O)CC(O)(C(OC(=O)c4ccccc4)C21)C3(C)C (configuration not stated),20.4,-21.7,-11.4,-4.5,·,72.6*
Cc1cccc(S(=O)(=O)N2[C@@H]3Cn4c(ccc(-c5ccc(F)cc5)c4=O)[C@H]2[C@@H](C(=O)O)[C@@H]3CO)c1,·,12.5,·,·,·,-9.0
COC(=O)[C@@H]1[C@@H](CO)[C@@H]2Cn3c(ccc(-c4cccc(F)c4)c3=O)[C@H]1N2Cc1ccccc1,·,1.8,·,·,7.3,5.7
CC(=O)O[C@@]12CO[C@@H]1C[C@@H](O)[C@@]1(C)C(=O)[C@H](O)C3=C(C)[C@@H](OC(=O)[C@H](O)[C@@H](NC(=O)c4ccccc4)c4ccccc4)C[C@@](O)([C@@H](OC(=O)c4ccccc4)C12)C3(C)C (some centres not stated),·,·,21.0,23.2,·,55.1*
O=c1[nH]c2ccccc2n1C1CCN(C(c2cccc3ccccc23)c2nnnn2Cc2ccccc2)CC1 (configuration not stated),·,28.1,6.5,·,73.3*,11.9
COC(=O)[C@]12OC[C@]34C([C@@H](O)[C@@H]1O)[C@]1(C)CC(=O)C(O)=C(C)[C@@H]1C[C@H]3OC(=O)[C@H](O)[C@@H]24 (some centres not stated),71.2*,93.2*,-8.2,15.6,-2.0,-20.2
O=c1[nH]c(O)c(N=Nc2ccc3c(c2)OCCO3)c(=O)[nH]1,51.6,67.2*,37.4,36.3,8.0,29.2
O=c1[nH]c2cc(Cl)ccc2n1C1CCN(Cc2ccc(-c3nc4ccccc4nc3-c3ccccc3)cc2)CC1,·,4.3,·,·,47.9,18.8
SMILES,TRPM1 prom inh,LGR2 antag,Shn3 inh set2,EBV LMP1 NFkB,PAX8 inh HTS,EWS-Fli block
C/C=C/c1ccc(C2[C@@H]3CN(Cc4cocn4)C[C@H]2N3)cc1 (some centres not stated),·,3.5,·,·,-4.2,-11.2
COc1ccc(C2C(C#N)=C(N)Oc3c2c(=O)oc2ccccc32)cc1Cn1cc([N+](=O)[O-])cn1 (configuration not stated),-5.2,·,-1.3,3.5,·,·
CC(C)(C)n1cc(C(=O)c2ccc3ccccc3c2O)cn1,-12.5,66.7*,13.8,-26.5,-61.9,-1.8
O=C(O)[C@H]1[C@H](CO)[C@H]2Cn3c(ccc(-c4ccncc4)c3=O)[C@@H]1N2C(=O)C1CC1,·,9.9,·,·,-3.9,-1.4
COc1ccc(C(c2nnnn2-c2c(C)cccc2C)N2CCC(n3c(=O)[nH]c4ccccc43)CC2)cc1 (configuration not stated),·,26.4,1.6,·,4.4,12.8
Cc1cccc(-n2c(/C=C/c3ccc([N+](=O)[O-])o3)nc3ccccc3c2=O)c1,86.1*,31.9,-46.9,84.4*,31.1,37.8
COc1ccc(C2=CC(c3ccc(OC)c(OC)c3)c3c(c4ccccc4oc3=O)O2)cc1OC (configuration not stated),29.6,14.5,5.7,22.6,12.0,57.7*
O=c1c2ccccc2nc(/C=C/c2ccc([N+](=O)[O-])o2)n1-c1ccc(O)cc1,94.0*,53.9*,97.8*,86.0*,68.8*,83.8*
CC(=O)O[C@@]12CO[C@@H]1C[C@H](OC1OCC(O)C(O)C1O)[C@@]1(C)C(=O)[C@H](O)C3=C(C)[C@@H](OC(=O)[C@H](O)[C@@H](NC(=O)c4ccccc4)c4ccccc4)C[C@@](O)([C@@H](OC(=O)c4ccccc4)C12)C3(C)C (some centres not stated),·,13.2,15.1,-22.3,·,55.3*
